High-throughput results deposited in PubChem BioAssay by National Center for Advancing Translational Sciences (NCATS).
HT1080 IDH1KD tx – toxicity to HT-1080 IDH1 knockdown cells (counter line); HT-1080 IDH1 knockdown viability, ATP luminescence, 48 h; actives 2% (n = 360,000); Potency, µM (highest dose often 46.1 µM), without a hit: at the top dose activity, negative = toxicity, hits mostly cytotoxic;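 note: potency is the fitted concentration of half-maximal effect; 0% = DMSO wells and -100% = cell-free medium wells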
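Assay cells: HT-1080 with IDH1 knockdown, 750 per well, RPMI/5% FBS. Exposure: 48 h at 37 °C following 2 h pre-incubation. Read: CellTiter-Glo luminescence; fitted concentration-response, curve class assigned.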
HT1080-NT tox – kills 2HG-producing HT-1080-NT fibrosarcoma cells; HT-1080-NT fibrosarcoma viability, CellTiter-Glo ATP luminescence, 48 h; Potency, µM (highest dose often 46.1 µM), for the others: at the highest dose activity, negative = less viability, usual class: cytotoxic; actives 1.6% (n = 360,000); AID 686970;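 note: NT is the 2HG producing partner of a matched IDH1 knockdown line; potency is the fitted concentration of half-maximal effect; 0% = DMSO-treated cells and -100% = media-only wells without cells; nearly all actives have a fitted effect of over 55% in size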
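Fibrosarcoma NT cells, 750 per well in 5% FBS RPMI, were exposed to compound for 48 hours. Viability: CellTiter-Glo luminescence.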
TDP1 cell CPT – DT40-hTDP1 cell growth loss with CPT | chicken DT40 Tdp1-/-;hTDP1 cells + 20 nM CPT, ATP luminescence, 48 h | Potency, µM (highest dose often 46.2 µM), for inactives: at the top dose activity change, negative = growth inhibition, most hits filed as inhibitors | actives 12% (n = 420,000) | AID 686979; note: potency is the fitted concentration of half-maximal effect; nearly all actives have a fitted effect of over 55% in size
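Chicken DT40 Tdp1-/- cells stably complemented with human TDP1 were seeded at 400 cells/well in medium containing 20 nM camptothecin, exposed to pin-transferred compounds, and grown at 37 °C for at least 48 hr. Viability was read as ATP luminescence.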
IL-1B inflam inh – inhibitors of inflammasome signaling (IL-1 beta secretion) | activity change, % at 57.5 µM | actives 4.7% (n = 360,000) | THP-1 LPS/ATP IL-1B secretion, AlphaLISA, 16 h; hits give low values; in the data active = activity change below about -50%; inconclusive = mostly about -30% to -49%
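THP-1 cells pretreated 1 hr with compounds (up to 57.5 uM final), then stimulated with LPS (250 ng/mL final) plus ATP (1.25 mM final); secreted IL-1B measured by AlphaLISA after 16 hr, decreased signal indicating inhibition.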
DT40 TDP1 no CPT – qHTS for Inhibitors of human tyrosyl-DNA phosphodiesterase 1 (TDP1): qHTS in cells in absence of CPT | DT40 Tdp1-/- hTDP1 cells, no CPT, ATP luminescence, 48 h | Potency, µM (series often up to 46.2 µM), for the others: top-dose activity change, negative = growth inhibition, usual class: inhibitors | actives 15% (n = 420,000); note: potency is the fitted concentration of half-maximal effect; nearly all actives have a fitted effect of over 55% in size
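Chicken DT40 Tdp1-/- cells complemented with human TDP1, screened without camptothecin (DMSO vehicle only), 400 cells/well. Compounds pin-transferred, cells incubated at 37 °C for at least 48 hr. Growth read as ATP-dependent luminescence (CellTiter-Glo, 30 min at RT).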
* hit, by the source's call; i = inactive; ? = inconclusive; · = no result given; [ ] = dose if it differs, or a comment. Hits are enriched below; roughly 19% of the tested compounds scored in any of these assays. Unless noted, calls come from the whole dose curve; as a rule, active = well fitted curve in the direction sought with a large enough effect; inconclusive = small, poorly fitted or top-dose-only effect, or another doubt; inactive = no such curve, though single readings can be large; an effect the other way counts as inactive or inconclusive. Unless noted, % is set by controls: 0 for no effect and ±100 for the full control effect.

SMILES	HT1080 IDH1KD tx	HT1080-NT tox	TDP1 cell CPT	IL-1B inflam inh	DT40 TDP1 no CPT
O=C(Nc1cccs1)Nc1ccc(Br)cc1F	?	?	?	·	21µM*
COc1ccc(CC(=O)Nc2cc(S(=O)(=O)N3CCOCC3)ccc2N2CCOCC2)cc1	-5%	-6%	0%	16	-28%
COc1ccc(/C=N/n2c(-c3cc(C)[nH]n3)n[nH]c2=S)cc1	12%	12%	12%	13	-1%
O=C(OCc1ccccc1)N1CCC2CC1c1cc(Cl)ccc12 (centres undefined)	-4%	-5%	?	?	?
CSc1ccc(CCNC(=O)CCc2c(C)nc3c(-c4ccccc4)c(C)nn3c2C)cc1	·	·	?	·	21µM*
CC(C)C[C@H](NC(=O)[C@@H](O)[C@H](N)Cc1ccccc1)C(=O)O	·	·	-20%[92.5 µM]	·	22µM*
CN1CCN(C=Nc2nc3ccccc3nc2N2CCCC2)CC1	0%	-16%	-12%	-18	-21%
CC(NC(=O)C1CCN(C(=O)c2ccc(F)cc2)CC1)c1ccc(S(N)(=O)=O)cc1 (centres undefined)	3%	3%	13%	22	-2%
C/C(CCC12CC3CC(CC(C3)C1)C2)=N\NC(N)=S	?	?	15µM*	-5	16µM*
COc1ccc(-n2c(N)c(C(=O)NCc3ccco3)c3nc4ccccc4nc32)c(OC)c1	-18%	-2%	23µM*	-18	?
CCN1CCN(C(CNS(=O)(=O)c2ccc(F)cc2)c2cccnc2)CC1 (centres undefined)	13%	12%	-13%	-15	10%
Cc1ccc(C)c(Cn2c(=O)c3c(nc4n3CCN4c3ccccc3)n(C)c2=O)c1	·	·	10%	·	2%
CC1(C)Oc2ccc3ccc(=O)oc3c2C[C@H]1O[C@@H]1O[C@H](CO)[C@@H](O)[C@H](O)[C@H]1O	10%	1%	-12%	59	2%
N#Cc1c(N)n(CCNC(=O)c2ccccc2)c2nc3ccccc3nc12	17%	19%	-19%	-9	-8%
CN(Cc1ccccc1)c1nc(CN2CCOCC2)nc2scc(-c3ccccc3)c12	-6%	-6%	?	-14	16µM*
O=C(O)c1ccc(C2CCCCC2)cn1	-27%	?	?	-2	?
Cn1c(-c2ccc3ccccc3n2)[n+](C)c2ccccc21	?	?	3.3µM*	29	3.7µM*
[N-]=[N+]=NC[C@H](c1ccccc1)N1CCN(Cc2ccccc2)CCC1=O	7%	6%	-7%	-4	-2%
CN1CCN(C(=O)CN(C)S(=O)(=O)c2ccc(F)cc2)CC1	8%	5%	24%	9	25%
O=C(NC(=S)NNC(=O)c1ccco1)c1ccc(Br)cc1	?	-30%	?	35	?
CCN(CC)S(=O)(=O)c1ccc(N/N=C(\C)c2ccc(OC)cc2O)nc1	?	?	3.3µM*	243	29µM*
CCc1nc2c(OCc3ccc(Cl)cc3)cccn2c1N(C=O)Cc1ccccc1	?	23µM*	?	-14	23µM*
CC(C)N(CCc1ccncc1)C(=S)Nc1ccc(F)c(Cl)c1	-18%	-21%	16%	6	-1%
COc1ccc2[nH]c3nc(SCc4nnc(-c5ccc(C)cc5)o4)nnc3c2c1	?	?	26µM*	21	16µM*
NCC1CC2c3ccccc3C1c1ccccc12 (centres undefined)	-16%	-20%	5%	-78*	?
CCOc1ccc2[nH]c(=O)c(CN(CC3COCCO3)C(=O)c3ccc(C)cc3)cc2c1 (centres undefined)	4%	5%	?	-28	-21%
Cn1cnc([N+](=O)[O-])c1Sc1ccncn1	-10%	-10%	-28%	-5	13µM*
Cc1cc(C)cc(CC(=O)N2CCC2(C)C(=O)NS(=O)(=O)c2ccc(Br)cc2)c1 (centres undefined)	15%	19%	-3%	12	-1%
Cc1cc(-c2nnc(CSc3nnc(NC(=O)c4ccc(C(C)(C)C)cc4)s3)o2)ccc1[N+](=O)[O-]	9%	10%	?	0	21µM*
COc1ccc(-n2ncc(C(=O)NCCc3ccsc3)c2C2CCN(C(=O)OC(C)(C)C)CC2)cc1	·	·	23µM*	·	?
